# Reference: publication PMC5540273 (PLoS ONE, 2017)
# Read-outs that look alike come from different tables or passages of the source.
# Columns and labels:
# TAOK3 = settings: concentration: 1 μM, replicates: in singlicate; n = 1
# TBK1 = settings: concentration: 1 μM, replicates: in singlicate; n = 1
# TEC = settings: concentration: 1 μM, replicates: in singlicate; n = 1
# TESK1 = settings: concentration: 1 μM, replicates: in singlicate; n = 1
# TGFBR1 = settings: n = 1
# TGFBR2 = settings: concentration: 1 μM, replicates: in singlicate; n = 1
# TIE1 = settings: concentration: 1 μM, replicates: in singlicate; n = 1
# TIE2 = system: T1, TIE2; settings: concentration: 1 μM, replicates: in singlicate; n = 1
# T1 construct: gene TEK
# TLK1 = settings: concentration: 1 μM, replicates: in singlicate; n = 1
# TLK2 = settings: concentration: 1 μM, replicates: in singlicate; n = 1
# TNIK = settings: concentration: 1 μM, replicates: in singlicate; n = 1
# TNK1 = settings: concentration: 1 μM, replicates: in singlicate; n = 1
# TNK2 = settings: concentration: 1 μM, replicates: in singlicate; n = 1
# TNNI3K = settings: concentration: 1 μM, replicates: in singlicate; n = 1
# TRKA = system: T2, TRKA; settings: concentration: 1 μM, replicates: in singlicate; n = 1
# T2 construct: gene NTRK1
# TRKB = settings: concentration: 1 μM, replicates: in singlicate; n = 1
# TRKC = system: T3, TRKC; settings: concentration: 1 μM, replicates: in singlicate; n = 1
# T3 construct: gene NTRK3
# TRPM6 = settings: concentration: 1 μM, replicates: in singlicate; n = 1
# TSSK1B = settings: concentration: 1 μM, replicates: in singlicate; n = 1
# TSSK3 = settings: concentration: 1 μM, replicates: in singlicate; n = 1
# [1] = concentration: 1 μM, replicates: in singlicate
# 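Further: KINOMEscan kinase panel screen.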
smiles,measurement,setting,value
Cl.c1ccc(-c2n[nH]cc2-c2ccnc(-c3ccc(CN4CCOCC4)cc3)c2)nc1 [GW776245],%Inh,TAOK3,0%
same,%Inh,TBK1,61%
same,%Inh,TEC,17%
same,%Inh,TESK1,6%
same,%Inh,TGFBR1; 1 µM,94.5%
same,%Inh,TGFBR2,87%
same,%Inh,TIE1,0%
same,%Inh,TIE2,24%
same,%Inh,TLK1,0%
same,%Inh,TLK2,0%
same,%Inh,TNIK,30%
same,%Inh,TNK1,42%
same,%Inh,TNK2,0%
same,%Inh,TNNI3K,0%
same,%Inh,TRKA,0%
same,%Inh,TRKB,0%
same,%Inh,TRKC,0%
same,%Inh,TRPM6,0%
same,%Inh,TSSK1B,0%
same,%Inh,TSSK3,0%
Cc1cccc(-c2nc(Nc3ccncc3)c3ccccc3n2)n1 [GW855857],%Inh,TAOK3,0%
same,%Inh,TBK1,41%
same,%Inh,TEC,10%
same,%Inh,TESK1,14%
same,%Inh,TGFBR2,95.7%
same,%Inh,TIE1,20%
same,%Inh,TIE2,27%
same,%Inh,TLK1,0%
same,%Inh,TLK2,0%
same,%Inh,TNIK,29%
same,%Inh,TNK1,39%
same,%Inh,TNK2,0%
same,%Inh,TNNI3K,20%
same,%Inh,TRKA,0%
same,%Inh,TRKB,0%
same,%Inh,TRKC,0%
same,%Inh,TRPM6,0%
same,%Inh,TSSK1B,0%
same,%Inh,TSSK3,0%
COC(=O)c1c(-c2ccccc2)c2cc(C(=O)O)ccc2c(=O)n1Cc1ccccc1,%Inh,TAOK3,0%
same,%Inh,TBK1,6%
same,%Inh,TEC,0%
same,%Inh,TESK1,0%
same,%Inh,TGFBR1; [1],21%
same,%Inh,TGFBR2,8%
same,%Inh,TIE1,0%
same,%Inh,TIE2,18%
same,%Inh,TLK1,10%
same,%Inh,TLK2,0%
same,%Inh,TNIK,0%
same,%Inh,TNK1,0%
same,%Inh,TNK2,0%
same,%Inh,TNNI3K,0%
same,%Inh,TRKA,0%
same,%Inh,TRKB,0%
same,%Inh,TRKC,11%
same,%Inh,TRPM6,0%
same,%Inh,TSSK1B,0%
same,%Inh,TSSK3,0%
CS(=O)(=O)c1ccc(-c2nc3n(c2-c2ccncc2)CCC3)cc1 [SKF-105942],%Inh,TAOK3,0%
same,%Inh,TBK1,27%
same,%Inh,TEC,7%
same,%Inh,TESK1,1%
same,%Inh,TGFBR1; [1],15%
same,%Inh,TGFBR2,0%
same,%Inh,TIE1,8%
same,%Inh,TIE2,0%
same,%Inh,TLK1,0%
same,%Inh,TLK2,0%
same,%Inh,TNIK,0%
same,%Inh,TNK1,0%
same,%Inh,TNK2,42%
same,%Inh,TNNI3K,19%
same,%Inh,TRKA,0%
same,%Inh,TRKB,0%
same,%Inh,TRKC,0%
same,%Inh,TRPM6,0%
same,%Inh,TSSK1B,100%
same,%Inh,TSSK3,6%
Cc1c(O)cccc1Nc1ccnc2ccc(C(F)(F)F)cc12.Cl [GW466413],%Inh,TAOK3,0%
same,%Inh,TBK1,0%
same,%Inh,TEC,0%
same,%Inh,TESK1,10%
same,%Inh,TGFBR1; [1],2%
same,%Inh,TGFBR2,8%
same,%Inh,TIE1,12%
same,%Inh,TIE2,0%
same,%Inh,TLK1,14%
same,%Inh,TLK2,0%
same,%Inh,TNIK,0%
same,%Inh,TNK1,0%
same,%Inh,TNK2,17%
same,%Inh,TNNI3K,0%
same,%Inh,TRKA,9%
same,%Inh,TRKB,0%
same,%Inh,TRKC,31%
same,%Inh,TRPM6,0%
same,%Inh,TSSK1B,0%
same,%Inh,TSSK3,1%
O=C(Nc1n[nH]c2nc(-c3nccs3)c(Br)cc12)C1CCCC1 [SB-742609],%Inh,TAOK3,0%
same,%Inh,TBK1,0%
same,%Inh,TEC,0%
same,%Inh,TESK1,43%
same,%Inh,TGFBR1; [1],31%
same,%Inh,TGFBR2,0%
same,%Inh,TIE1,14%
same,%Inh,TIE2,0%
same,%Inh,TLK1,0%
same,%Inh,TLK2,0%
same,%Inh,TNIK,1%
same,%Inh,TNK1,2%
same,%Inh,TNK2,4%
same,%Inh,TNNI3K,6%
same,%Inh,TRKA,0%
same,%Inh,TRKB,59%
same,%Inh,TRKC,24%
same,%Inh,TRPM6,0%
same,%Inh,TSSK1B,8%
same,%Inh,TSSK3,0%
Cn1ccc2ncnc(Oc3ccc(Nc4nc5ccccc5[nH]4)cc3)c21,%Inh,TAOK3,0%
same,%Inh,TBK1,0%
same,%Inh,TEC,0%
same,%Inh,TESK1,0%
same,%Inh,TGFBR1; [1],0%
same,%Inh,TGFBR2,0%
same,%Inh,TIE1,5%
same,%Inh,TIE2,0%
same,%Inh,TLK1,0%
same,%Inh,TLK2,0%
same,%Inh,TNIK,0%
same,%Inh,TNK1,0%
same,%Inh,TNK2,0%
same,%Inh,TNNI3K,0%
same,%Inh,TRKA,0%
same,%Inh,TRKB,0%
same,%Inh,TRKC,0%
same,%Inh,TRPM6,100%
same,%Inh,TSSK1B,0%
same,%Inh,TSSK3,0%
